# This is one part of a sample in which hits are shown more often than they occur.
# TbREL1 primary: TbREL1 inhibition, primary screen; P86926; TbREL1 RNA ligation, FRET fluorescence; inhibition, % at 9.66 µM; actives 0.49% (n = 89,000);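 active = inhibition above the mean inhibition across all screened compounds plus 3 SD, cut at about 11% in these data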;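 note: 0% = plate median of test wells and 100% = NSC42067 control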
# Target sequence (P86926 whole entry, looked up): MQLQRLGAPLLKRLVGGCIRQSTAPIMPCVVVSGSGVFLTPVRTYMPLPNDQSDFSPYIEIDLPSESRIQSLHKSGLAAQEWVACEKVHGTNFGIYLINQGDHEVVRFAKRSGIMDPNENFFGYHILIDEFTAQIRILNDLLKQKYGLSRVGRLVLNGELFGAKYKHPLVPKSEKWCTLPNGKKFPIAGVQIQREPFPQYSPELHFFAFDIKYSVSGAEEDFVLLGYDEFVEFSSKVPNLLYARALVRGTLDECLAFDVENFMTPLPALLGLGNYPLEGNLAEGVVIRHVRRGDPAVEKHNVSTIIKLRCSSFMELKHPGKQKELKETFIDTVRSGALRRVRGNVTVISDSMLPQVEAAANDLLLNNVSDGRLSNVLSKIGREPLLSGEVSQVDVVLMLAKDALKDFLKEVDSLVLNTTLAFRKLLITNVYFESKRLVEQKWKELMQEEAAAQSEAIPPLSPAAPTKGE
# TbREL1 confirm: TbREL1 inhibition, confirmation | shares compounds with TbREL1 primary | TbREL1 RNA ligation, FRET fluorescence | inhibition, % at 9.66 µM | actives 37% (n = 390);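 active = mean inhibition across replicates above a set limit taken from the earlier primary screen, cut at about 11% in these data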;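 note: 0% = REL1 with substrate and DMSO and 100% = REL1 plus control inhibitor NSC42067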
# The depositor's hits bear a star.
SMILES,TbREL1 primary,others
O=C1C(=O)c2cccnc2-c2ncccc21,43*,TbREL1 confirm=68*
CCOc1ccc(S(=O)(=O)N(C)c2ccc(OCC(=O)Nc3ccc4[nH]c(=O)[nH]c4c3)cc2)cc1,11*,TbREL1 confirm=3
N#Cc1ccc(OCC(=O)Nc2cc(S(=O)(=O)N3CCOCC3)ccc2N2CCOCC2)cc1,-1,
Cc1ccc(N2C(=O)c3ccc(C(=O)O)cc3C2=O)cc1C,0,
COCC(C)NC(=O)C1CCN(S(=O)(=O)c2ccc3ccccc3c2)CC1 (stereo unspecified),2,
CCCCCCCC(=O)N[C@H]1CC[C@@]23CCCN2C(=O)CCC[C@H]3[C@H]1CCC,1,
COC(=O)[C@@H]1C[C@H]2CC[C@H](O)C[C@H]2N1Cc1ccc(C(F)(F)F)cc1,-2,
Cc1nnc(SCC(=O)N(C)Cc2ccccc2)[nH]c1=O,1,
CC(=C1C(=O)c2ccccc2C1=O)N1CCC(C(N)=O)(N2CCCCC2)CC1,0,
C[C@H](CO)N1C[C@H](C)[C@@H](CN(C)C(=O)Nc2ccccc2F)Oc2ncc(Br)cc2C1=O,0,
Cc1ccc(N(C(=O)CCCC(=O)Nc2ccccn2)C(C(=O)NC2CCCC2)c2ccc(O)cc2)cc1C (stereo unspecified),-7,
COCCNc1nc2cc(-c3ccccc3)sc2c(=O)n1C,-2,
O=C(c1ccc(-c2ccc([N+](=O)[O-])cc2)o1)N1CCCCCCC1,-2,
C/C(=N\NC(=O)CNc1cccc(C)c1)c1ccc(Br)s1,-1,
O=C(c1cc(-c2ccc(F)cc2)no1)N1CCN(Cc2ccc3c(c2)OCO3)CC1,-3,
Cc1cc(C)nc(N2CCC(C(=O)NCCc3ccccc3)CC2)n1,4,
COc1ccc(NC(=O)c2ccc(-c3ccc([N+](=O)[O-])cc3)o2)cc1,-1,
CCCC(=O)Nc1nnc(SCC)s1,3,
O=C(Nc1nnc(SCc2cccc(F)c2)s1)c1ccco1,14*,TbREL1 confirm=-1
O=C(COC(=O)C1=NNC(=O)CC1)NCCc1ccccc1,-1,
COC(=O)C1=C(C)N(Cc2ccccc2)C(=NCc2cc(OC)c(OC)c(OC)c2)N[C@H]1CCc1ccccc1,3,
O=c1oc(CCCO)cc2ccc(C#Cc3cccnc3)cc12,4,
COC(=O)C1=C(C)N(Cc2ccccc2C(F)(F)F)C(=NCc2ccc3c(c2)OCO3)NC1c1ccccc1 (stereo unspecified),12*,TbREL1 confirm=14*
N#Cc1ccccc1NCC(=O)N1CCN(S(=O)(=O)c2ccccc2)CC1,-1,
CCN=C1NC(c2ccccc2C(F)(F)F)C(C(=O)OC)=C(C)N1Cc1ccc(C(F)(F)F)cc1 (stereo unspecified),12*,TbREL1 confirm=17*
SMILES,TbREL1 primary,others
NC(N)=N/N=C/c1ccc(OCc2ccccc2)c(OCc2ccccc2)c1,12*,TbREL1 confirm=10
COc1ccccc1-c1ccc2c(c1)C(C)(Cc1cc(Cl)ccc1C(F)(F)F)C(=O)N2 (stereo unspecified),17*,TbREL1 confirm=7
Cc1ccc2c(c1)N(CC(=O)N1CCCCC1)C(=O)C(C)O2 (stereo unspecified),8,
Oc1ccc(Cc2ccccc2)c2cccnc12,-3,
O=S(=O)(Nc1nc(-c2ccco2)c(-c2ccco2)s1)c1ccc(F)cc1F,31*,TbREL1 confirm=-1
CS(=O)(=O)N1c2ccccc2C[C@H]1Cc1cc2ccccc2o1,12*,TbREL1 confirm=-1
O=c1c2cc3ccccc3nc2ncn1CCc1ccc(Cl)cc1,2,
COC(=O)CN1CCN(C(=O)c2csc(N3CCOCC3)n2)CC1,2,
CN(Cc1ccccc1)C(=O)COC(=O)c1ccc(Cl)c(N)c1,1,
COc1ccc(CCN(C)S(=O)(=O)c2cn(C)c(=O)n(C)c2=O)cc1OC,1,
O=C(O)CCCNC(=O)Cc1ccccc1,17*,TbREL1 confirm=0
O=C(NC1CCSc2ccccc21)c1cccc(S(=O)(=O)N2CCOCC2)c1 (stereo unspecified),-4,
CN(C(=O)COC(=O)c1cc([N+](=O)[O-])ccc1N1CCOCC1)C1CCCCC1,-2,
CC(C)Oc1ccc(S(=O)(=O)N2CCOCC2)cc1NC(=O)CC1OC(=O)c2ccccc21 (stereo unspecified),-4,
CN(C)CCNC(=O)/C=C/c1cn(-c2ccccc2)nc1-c1cc2ccccc2oc1=O,12*,TbREL1 confirm=4
O=C(NC1CCCCN(Cc2ccc(Cl)cc2)C1=O)c1ccccc1 (stereo unspecified),4,
COc1ccc(CN(C)C[C@@H]2OCCCC[C@@H](C)Oc3ccc(N(C)C)cc3C(=O)N([C@H](C)CO)C[C@@H]2C)cc1,-6,
CCCCCCCCN1C(=O)[C@@H](CC(=O)N2CCN(C(=O)OCC)CC2)C[C@@]2(C(=O)OC)C1=C[C@H](C(C)C)O[C@@H]2C1CC1,0,
O=C1/C(=C\c2ccco2)SC(=S)N1C1CCS(=O)(=O)C1 (stereo unspecified),19*,TbREL1 confirm=1
COc1ccc2c3c([nH]c2c1)C1(NCC3)C(=O)Nc2ccccc21 (stereo unspecified),4,
O=C(NCCc1nc(-c2ccccc2Cl)no1)C1CCCCC1,-3,
COc1ccc(CC(=O)N2CCNC2=O)cc1,1,
COc1ccc(-c2nc(CN3CCN(c4cc(C)nc(C)c4)CC3)c(C)o2)c2ccccc12,15*,TbREL1 confirm=10
COc1cc(-c2nnco2)cc(OC)c1OC,-4,
CN1CCC(N[C@@H](Cc2ccccc2)C(=O)NCC(c2ccccc2)c2ccccc2)(C(=O)NC2CCCCC2)CC1,13*,TbREL1 confirm=14*
SMILES,TbREL1 primary,others
Cc1cccc(-n2c(=O)[nH]c3c(C(N)=O)nc(C(C)C)nc32)c1,0,
COc1ccc(Nc2ccnc(Nc3ccc(OC)cc3)n2)cc1,3,
CC(C)[C@H](NC(N)=O)C(=O)Nc1cccc([N+](=O)[O-])c1,2,
C[C@H](O)[C@@H]1CN2CCc3c([nH]c4c(-c5ccccc5)cccc34)[C@@H]2C[C@@H]1N(C)C(=O)Nc1ccccc1,7,
C=CCN1C/C(=C/c2ccccc2)N2C(=O)CC(c3ccccc3)N=C12 (stereo unspecified),-1,
CCC(C)NC(=O)c1ccc(CS(=O)(=O)Cc2ccc(Cl)cc2)o1 (stereo unspecified),5,
CC(C)CNC(=O)COC(=O)c1c2c(nc3ccccc13)/C(=C\c1cccs1)CC2,-4,
Brc1ccc(OCc2ccccc2)c(CNCC2CCCO2)c1 (stereo unspecified),7,
O=Cc1cn(-c2ccccc2)nc1-c1cc2ccccc2oc1=O,6,
O=c1[nH]c2ccc(NC(=S)Nc3ccc(F)cc3)cc2[nH]1,2,
CN(CC(=O)Nc1ccc(F)c(F)c1F)C(=O)c1ccc(=O)[nH]c1,7,
COC(=O)C1=C(C)N(Cc2ccccc2)C(=S)NC1c1cccc(OC)c1 (stereo unspecified),-5,
NC(=O)COc1ccc(/C=N\NC(=O)c2ccc(-c3ccccc3)cc2)cc1,2,
COCCN=C1N[C@@H](c2cccc(C(F)(F)F)c2)C(C(=O)OC)=C(C)N1Cc1ccccc1,14*,TbREL1 confirm=18*
Cc1ccc(-c2nnn(CC(=O)N(c3cccc(F)c3)C(C(=O)NC(C)(C)C)c3ccco3)n2)o1 (stereo unspecified),-1,
COC(=O)C1=C(C)N(Cc2ccccc2)C(=NCc2cccc(C(F)(F)F)c2)N[C@H]1c1cccc(F)c1,9,
CSc1ccccc1NC(=O)c1cccs1,5,
COC(=O)c1cc(S(=O)(=O)NCc2ccccc2)cn1C,2,
CCOc1ccc(-c2nnc(SCc3nc4ccccc4[nH]3)n2N)cc1,-1,
